Source: PubChem BioAssay (NCI)
This is part of a sample that, as a whole, favours compounds with a hit. Of some 79,000 tested, about 15% had one in any assay. Active and inactive are the calls of the source. Cut-off read from the data, not from the text of the source: active = growth inhibition above about 70%; inactive = the rest.

Legend:
[1] = NCI Yeast Anticancer Drug Screen. Data for the rad52 strain (AID 147);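 note: 0% = growth of vehicle-treated control cultures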; settings: S. cerevisiae rad52 mutant growth inhibition, hits give high values
How it was run: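 DNA repair-defective yeast; compound exposure; growth scored against vehicle controls.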

[2] = NCI Yeast Anticancer Drug Screen. Data for the wt1 strain (AID 149);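 note: 0% = growth of vehicle-treated wt1 cultures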; settings: S. cerevisiae wt1 strain (SPY 50644) growth inhibition, hits give high values
How it was run: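 wt1 yeast, compound-treated; % growth inhibition vs vehicle control.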

[3] = NCI Yeast Anticancer Drug Screen. Data for the rad50EPP+ strain (AID 151);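 note: 0% = growth of vehicle-treated control cultures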; settings: S. cerevisiae rad50 mutant strain, hits give high values
How it was run: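 rad50EPP+ yeast treated with test compounds. Readout: growth vs vehicle control.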

[4] = NCI Yeast Anticancer Drug Screen. Data for the mgt1 strain (AID 153); settings: S. cerevisiae mgt1 mutant growth inhibition, hits give high values
How it was run: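 Growth inhibition relative to vehicle controls was scored for the mgt1 yeast strain after compound exposure.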

[5] = NCI Yeast Anticancer Drug Screen. Data for the rad50 strain (AID 155);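 note: 0% = growth of vehicle-only cultures of the same strain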; settings: S. cerevisiae rad50 strain growth inhibition, hits give high values
How it was run: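 Genetically altered yeast (DNA repair pathway); compound treatment; growth inhibition vs vehicle ctrl.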

[6] = NCI Yeast Anticancer Drug Screen. Data for the mec2-1 strain (AID 157); settings: S. cerevisiae mec2-1 strain, hits give high values
How it was run: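 Growth inhibition is read against vehicle-treated controls after compound exposure of the mec2-1 yeast strain, which is defective in DNA damage repair or cell cycle control.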

[7] = NCI Yeast Anticancer Drug Screen. Data for the rad14 strain (AID 159);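 note: 0% = growth of vehicle-treated control cultures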; settings: S. cerevisiae rad14 strain growth inhibition, hits give high values
How it was run: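 Test compounds were applied to a repair-deficient yeast strain. Its growth was then compared with that of cultures given vehicle alone, and inhibition was expressed relative to those controls.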

[8] = NCI Yeast Anticancer Drug Screen. Data for the sgs1 mgt1 strain (AID 161);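 note: 0% = growth of cultures given vehicle only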; settings: S. cerevisiae sgs1 mgt1 strain, hits give high values
How it was run: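 Yeast cells carrying a defined DNA-repair defect were exposed to test compounds. Growth inhibition was measured relative to vehicle-treated controls.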

[9] = NCI Yeast Anticancer Drug Screen. Data for the CLN2oe strain (AID 163);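 note: 0% = growth of vehicle-only control cultures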; settings: S. cerevisiae CLN2oe strain, hits give high values
How it was run: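 Compound-treated yeast; growth vs vehicle ctrl = % inhibition. Genetically altered strain (cell-cycle control).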

[10] = NCI Yeast Anticancer Drug Screen. Data for the cln2 rad14 strain (AID 165);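 note: 0% = growth equal to vehicle treated cultures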; settings: S. cerevisiae cln2 rad14 strain, hits give high values
How it was run: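 Growth inhibition, relative to vehicle-treated controls, is the read-out. The test organism is a yeast strain with defined genetic alterations, cln2 rad14.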

[11] = NCI Yeast Anticancer Drug Screen. Data for the bub3 strain (AID 167); settings: S. cerevisiae bub3 mutant strain, hits give high values
How it was run: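 Yeast carrying a defined mutation is treated with each compound, and growth is compared with that of vehicle-exposed cells to give inhibition.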

[12] = NCI Yeast Anticancer Drug Screen. Data for the wt2 strain (AID 169);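 note: 0% = growth of vehicle-treated yeast cultures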; settings: S. cerevisiae wt2 strain growth inhibition, hits give high values
How it was run: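 Compound exposure of yeast; growth compared with vehicle controls; inhibition reported.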

[13] = NCI Yeast Anticancer Drug Screen. Data for the mlh1 strain (AID 171);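 note: 0% = growth of vehicle-treated control cultures of the same strain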; settings: S. cerevisiae mlh1 strain growth inhibition, hits give high values
How it was run: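 Compounds are applied to a genetically altered yeast strain, and its growth is compared with that of vehicle-treated cultures to give percent inhibition.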

[14] = NCI Yeast Anticancer Drug Screen. Data for the sgs1 strain (AID 173);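 note: 0% = growth of vehicle-only control cultures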; settings: S. cerevisiae sgs1 mutant, hits give high values
How it was run: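 Compounds applied to genetically altered yeast; growth compared with vehicle-treated cultures to give % inhibition.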

[15] = NCI Yeast Anticancer Drug Screen. Data for the mlh1 rad18 strain (AID 175); settings: S. cerevisiae mlh1 rad18 strain growth inhibition, hits give high values
How it was run: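 Cells of a genetically altered yeast strain, deficient in DNA damage repair, were treated with compound. Their growth was then compared with that of vehicle-treated cultures to give inhibition.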

[16] = NCI Yeast Anticancer Drug Screen. Data for the rad18 strain (AID 177); settings: S. cerevisiae rad18 mutant growth inhibition, hits give high values
How it was run: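 Compounds are applied to a repair-deficient yeast strain, and growth is compared with that of vehicle-treated cultures to give percent inhibition.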

[17] = at 5.0 µM (retest, dose inferred, filed as 0.5)
[18] = at 50.0 µM (retest, dose inferred, filed as 5.0)

Measured: growth inhibition

Oc1cccnc1[Se]
inactive: [1]; at 1.2 µM 4% | [1]; at 3.7 µM 7% | [1]; at 11.0 µM 55% | [2]; at 1.2 µM -2% | [2]; at 3.7 µM -3% | [2]; at 11.0 µM -4% | [2]; at 33.0 µM 46% | [3]; at 1.2 µM 1% | [3]; at 3.7 µM 9% | [3]; at 11.0 µM 33% | [4]; at 1.2 µM -4% | [4]; at 3.7 µM -3% | [4]; at 11.0 µM -2% | [4]; at 33.0 µM 68% | [5]; at 1.2 µM 2% | [5]; at 3.7 µM 6% | [5]; [17] -15% | [5]; at 11.0 µM 60% | [5]; [18] 55% | [6]; at 1.2 µM -3% | [6]; at 3.7 µM -5% | [6]; [17] -2% | [6]; at 11.0 µM -3% | [6]; at 33.0 µM 38% | [6]; [18] -10% | [7]; at 1.2 µM 1% | [7]; at 3.7 µM 1% | [7]; at 11.0 µM 5% | [8]; [17] -10% | [8]; [18] 4% | [9]; at 1.2 µM -3% | [9]; at 3.7 µM 3% | [9]; at 11.0 µM -8% | [9]; at 33.0 µM 2% | [9]; at 100.0 µM 37% | [10]; [17] 7% | [10]; [18] 6% | [11]; at 1.2 µM -6% | [11]; at 3.7 µM -7% | [11]; [17] -21% | [11]; at 11.0 µM -13% | [11]; at 33.0 µM -5% | [11]; [18] -18% | [11]; at 100.0 µM 63% | [12]; at 1.2 µM -5% | [12]; at 3.7 µM -9% | [12]; at 11.0 µM -15% | [13]; at 1.2 µM -2% | [13]; at 3.7 µM 2% | [13]; at 11.0 µM 11% | [14]; at 1.2 µM -1% | [14]; at 3.7 µM 21% | [14]; at 11.0 µM 11% | [15]; [17] 7% | [15]; [18] 59% | [16]; at 1.2 µM -2% | [16]; at 3.7 µM 3% | [16]; at 11.0 µM 20%
active: [1]; at 33.0 µM 99% | [1]; at 100.0 µM 99% | [2]; at 100.0 µM 99% | [3]; at 33.0 µM 74% | [3]; at 100.0 µM 96% | [4]; at 100.0 µM 99% | [5]; at 33.0 µM 98% | [5]; at 50.0 µM 99% | [5]; at 100.0 µM 99% | [6]; at 50.0 µM 97.5% | [6]; at 100.0 µM 98% | [7]; at 33.0 µM 95% | [7]; at 100.0 µM 99% | [8]; at 50.0 µM 95.3% | [10]; at 50.0 µM 99% | [11]; at 50.0 µM 99.2% | [12]; at 33.0 µM 97% | [12]; at 100.0 µM 99% | [13]; at 33.0 µM 98% | [13]; at 100.0 µM 99% | [14]; at 33.0 µM 98% | [14]; at 100.0 µM 99% | [15]; at 50.0 µM 98% | [16]; at 33.0 µM 94% | [16]; at 100.0 µM 99%

O=[N+]([O-])c1ccc(-n2nc3ccc4c(no[n+]4[O-])c3[n+]2[O-])c([N+](=O)[O-])c1
active: [5]; [18] 98% | [6]; [18] 98% | [8]; [18] 97% | [8]; at 50.0 µM 70.5% | [10]; [18] 97% | [11]; [18] 96% | [15]; [18] 97%
inactive: [1]; at 1.2 µM 0% | [1]; at 3.7 µM 1% | [1]; at 11.0 µM 2% | [1]; at 33.0 µM 4% | [1]; at 100.0 µM 6% | [2]; at 1.2 µM -2% | [2]; at 3.7 µM -2% | [2]; at 11.0 µM -2% | [2]; at 33.0 µM 0% | [2]; at 100.0 µM 3% | [3]; at 1.2 µM 3% | [3]; at 3.7 µM 8% | [3]; at 11.0 µM 13% | [3]; at 33.0 µM 26% | [3]; at 100.0 µM 24% | [4]; at 1.2 µM -4% | [4]; at 3.7 µM -3% | [4]; at 11.0 µM 5% | [4]; at 33.0 µM -3% | [4]; at 100.0 µM -2% | [5]; at 1.2 µM -1% | [5]; at 3.7 µM 1% | [5]; [17] 20% | [5]; at 11.0 µM -5% | [5]; at 33.0 µM 6% | [5]; at 50.0 µM 30.4% | [5]; at 100.0 µM 4% | [6]; at 1.2 µM 3% | [6]; at 3.7 µM 0% | [6]; [17] 23% | [6]; at 11.0 µM 2% | [6]; at 33.0 µM 3% | [6]; at 50.0 µM 9.9% | [6]; at 100.0 µM 2% | [7]; at 1.2 µM -3% | [7]; at 3.7 µM -1% | [7]; at 11.0 µM 7% | [7]; at 33.0 µM 8% | [7]; at 100.0 µM 8% | [8]; [17] 16% | [9]; at 1.2 µM -1% | [9]; at 3.7 µM -5% | [9]; at 11.0 µM -6% | [9]; at 33.0 µM -2% | [9]; at 100.0 µM 2% | [10]; [17] 44% | [10]; at 50.0 µM 9.9% | [11]; at 1.2 µM -3% | [11]; at 3.7 µM 1% | [11]; [17] -14% | [11]; at 11.0 µM 10% | [11]; at 33.0 µM 8% | [11]; at 50.0 µM 66.7% | [11]; at 100.0 µM 9% | [12]; at 1.2 µM -8% | [12]; at 3.7 µM -3% | [12]; at 11.0 µM -2% | [12]; at 33.0 µM 2% | [12]; at 100.0 µM 3% | [13]; at 1.2 µM 0% | [13]; at 3.7 µM -4% | [13]; at 11.0 µM -3% | [13]; at 33.0 µM 1% | [13]; at 100.0 µM -5% | [14]; at 1.2 µM -1% | [14]; at 3.7 µM 1% | [14]; at 11.0 µM 3% | [14]; at 33.0 µM 4% | [14]; at 100.0 µM 6% | [15]; [17] 28% | [15]; at 50.0 µM -13.2% | [16]; at 1.2 µM -1% | [16]; at 3.7 µM 4% | [16]; at 11.0 µM 7% | [16]; at 33.0 µM 1% | [16]; at 100.0 µM 19%
